# Sampled rows, rich in hits. Any-hit rate of the full collection: about 9.3%.
# HCV inhibitor: inhibitors of hepatitis C virus infection. Potency, µM (top dose mostly 41.8 µM), without a hit: at the top dose activity change, negative = inhibition, hits mostly inhibitors. 3.4% of 340,000 active. Huh7.5.1 HCVcc-Cre infection, luciferase reporter, 44 h. AID 651820; note: potency is the fitted concentration of half-maximal effect
#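 Cells seeded at 1,000/well and cultured 4 h, then compounds added followed by HCVcc-Cre virus (~0.5 moi). After 44 h further culture, luciferase substrate was added, plates held 15 min at room temperature, and luminescence read for 15 sec.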
# FMDV antiviral: antivirals against foot and mouth disease virus | FMDV antiviral cell-based qHTS | Potency, µM (titrated, usually from 57.9 µM), inactives show at the top dose activity change, negative = inhibition, usual class: inhibitors | 1.2% of 410,000 active | AID 1159524; calls by dose curve; tested in HEK293T cells; note: read-out not given here; potency is the fitted concentration of half-maximal effect; nearly all actives have a fitted effect of over 45% in size
# HCMV inh: blocks human cytomegalovirus replication | HFF cells, HCMV-luciferase reporter, 72 h; active compounds read low | activity change, negative = inhibition, % at 57.5 µM | 4.5% of 410,000 active | AID 1259415; in the data active = activity change below about -60%; inconclusive = no clear call, values can overlap the other calls; inactive = above about -39%
#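 HFF cells seeded 16 h at 37C, treated with compounds, infected with luciferase-reporter HCMV at MOI 1 PFU/cell; luciferase read at 72 h post infection, normalized to buffer-only and Salinomycin controls.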
# Sm TGR inh: S. mansoni TGR enzyme inhibition; Q962Y6; 3% of 360,000 active; Potency, µM (series often up to 114 µM), for the others: top-dose activity change, negative = inhibition, hits mostly inhibitors; purified TGR, DTNB reduction, TNB absorbance 405 nm; note: potency is the fitted concentration of half-maximal effect; nearly all actives have a fitted effect of over 60% in size
#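 Kinetic colorimetric format: TGR-catalysed, NADPH-driven DTNB reduction monitored via TNB absorbance. Enzyme dispensed at 20 nM; compound exposure 15 min at room temperature before reaction start.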
# Vaccinia mCherry: vaccinia inhibition (mCherry reporter) | Vaccinia virus mCherry reporter infection, fluorescence | Potency, µM (highest dose often 36.5 µM), inactives show at the highest dose activity change, negative = inhibition, actives largely listed as inhibitors | 0.63% of 310,000 active | AID 720579; calls by dose curve; tested in A549 cells; note: potency is the fitted concentration of half-maximal effect; nearly all actives have a fitted effect of over 35% in size
# VACV Venus inh: inhibitors of vaccinia virus (Venus reporter). Potency, µM (titrated, usually from 36.5 µM), inactives show at the top dose activity change, negative = inhibition, most hits filed as inhibitors. Vaccinia virus Venus reporter expression, fluorescence. 0.46% of 330,000 active. AID 720580; calls by dose curve; tested in A549 cells; note: potency is the fitted concentration of half-maximal effect; nearly all actives have a fitted effect of over 30% in size
# * = called active by the depositor; i = inactive; u = inconclusive; x = no result given; [ ] = remark or other dose. Unless noted, calls come from the whole dose curve; as a rule, active = well fitted curve in the direction sought with a large enough effect; inconclusive = small, poorly fitted or top-dose-only effect, or another doubt; inactive = no such curve, though single readings can be large; an effect the other way counts as inactive or inconclusive. % is set by controls: 0 for no effect and ±100 for the full control effect.
SMILES,HCV inhibitor,FMDV antiviral,HCMV inh,Sm TGR inh,Vaccinia mCherry,VACV Venus inh
COc1cc(CNCc2ccc(OC)c(OC)c2OC)cc(OC)c1,10µM*,-29%,-21,-13%,x,x
COc1ccc(N2CSC3=C(C#N)C(c4cccc(OC)c4OC)CC(=O)N3C2)cc1 (configuration not stated),-3%,-5%,78,22µM*,i,0%
COc1ccc(N2CCN(C(=O)C3CCN(S(=O)(=O)c4cn(C)cn4)CC3)CC2)cc1,x,-10%,-72*,-2%,-11%,-8%
Cc1ccc(Nc2nc(Nc3ccc(C)cc3)nc(SC3=NCCS3)n2)cc1,u,-2%,-5,7%,u,-26%
O=C(NCc1ccccc1)C(c1ccc(C(F)(F)F)cc1)N1CCN(CCN2CCOCC2)CC1 (configuration not stated),x,-13%,14,x,-15%,-27%
CCc1cc(C(c2ccccn2)N2CCN(C)CC2)c(NC(=O)c2ccccc2)s1 (configuration not stated),u,-20%,-1,11µM*,u,u
CCOCCCNC(=S)N1CCN(c2nc(-c3ccccc3)cs2)CC1,10µM*,u,-86*,3%,x,x
COC(=O)CCCC1=CC2=C(c3ccccc3)C(=O)C(C)(OC(=O)C3CCCC3)C(=O)C2=CN1CCN1CCOCC1 (configuration not stated),16%,1%,-6,35µM*,i,-8%
Cc1cc(C)c2c(C)c(C(=O)NCc3ccncc3)oc2c1,2µM*,-27%,-6,-25%,x,x
Cc1ccc(-c2nc(CS(=O)(=O)CC(=O)NC3CCCCCC3)c(C)o2)cc1,11%,-9%,-15,25µM*,i,-23%
COC(=O)c1ccc(CSc2nc(N3CCOCC3)c3c(c2C#N)CC(C)(C)OC3)o1,8%,-20%,17,7%,i,-13%
COc1ccc(-c2nc(S(=O)(=O)c3ccc(C)cc3)c(N3CCCCC3)o2)cc1,x,37%,-7,10µM*,-14%[7.34 µM],-12%[7.34 µM]
O=C(NC1CCCC1)c1cc(-c2ccc(Cl)cc2)on1,-11%,32%,0,0%,-1%,-6%
Cc1ccc(C(=O)Nc2nc(-c3ccco3)c(-c3ccco3)s2)o1,u,-20%,13,4.5µM*,0%,4%
Cc1cc(C(=O)N2CCCC(N3CCN(c4cccc(Cl)c4)CC3)C2)n(C)n1 (configuration not stated),x,-29%,-31,-2%,i,-14%
C=CCn1c(COc2cccc(C)c2)nnc1SCn1nnc2ccccc2c1=O,5%,-1%,-6,-11%,-20%,-9%
CCN(c1ccccc1)S(=O)(=O)c1ccc(Cl)c(NC(=O)CSc2ncn[nH]2)c1,u,0%,-101*,7%,i,-13%
COc1ccc(-c2cc(C(F)(F)F)n3nc(C(=O)N(C)Cc4ccccc4)cc3n2)cc1OC,10µM*,-8%,-24,-2%,-15%,-12%
CCc1nc2ccc(C(=O)NCCCN3CCN(c4ccccc4F)CC3)cc2nc1CC,4.5µM*,0%,23,-30%,-3%,-20%
CC(=O)c1cc2c(cc1NC(=O)C1CC1)OCO2,11µM*,-9%,10,3%,x,-16%
CN(C)S(=O)(=O)Oc1cccc(C(=O)Nc2ccc(Cl)cc2)c1,10µM*,-29%,-29,19%,x,x
N#Cc1cn(C2OC(CO)C(O)C2O)c2ncnc(N)c12 (configuration not stated),u,14%,-100*,x,u,u
N#C/C(=C\C=C\c1ccccc1)C(=O)NCc1ccco1,7%,24%,u,x,-29%,-12%
O=C(c1ccco1)N1CCCN(Cc2cn[nH]c2-c2ccc(-c3ccccc3)cc2)CC1,-5%,-20%,-1,x,-27%,-14%
COc1cc2sc3cc(NCc4ccc5c(c4)OCO5)ccc3c(=O)c2cc1OC,u,14%,22,x,u,u
SMILES,HCV inhibitor,FMDV antiviral,HCMV inh,Sm TGR inh,Vaccinia mCherry,VACV Venus inh
CCN(CC)C1CC(=O)N(c2cccc(C)c2)C1=O (configuration not stated),-3%,x,x,3.5µM*,x,x
O=C(NC(=S)Nc1ccc(N2CCOCC2)cc1)c1cccc(Cl)c1,25µM*,-12%,20,22µM*,-4%,-24%
O=C(COC(=O)COc1ccc(Cl)cc1)NC1CCCCC1,3%,13%,25,-12%,-22%,-8%
O=C(CNC(=S)NC(=O)c1cccc([N+](=O)[O-])c1)c1ccccc1,-10%,-23%,86,-11%,-15%,-9%
O=C(CNc1ccc(C(F)(F)F)cc1)Nc1cccc(S(=O)(=O)N2CCCC2)c1,u,-7%,95,5%,x,x
Cc1ccccc1-n1nc(C(=O)c2cccs2)cc(-c2nc3ccccc3[nH]2)c1=N,10µM*,-10%,2,u,x,x
O=C(COC(=O)COc1ccccc1)Nc1ncc([N+](=O)[O-])s1,17%,13%,33,u,-13%,0%
COCCn1c(SCC(=O)Nc2ccc(Cl)cn2)nc2ccccc21,u,-20%,-3,-1%,x,x
O=C(NCc1cccc(OC(F)(F)F)c1)C1CCC(=O)N(Cc2cccc(F)c2)C1 (configuration not stated),-8%,-2%,-16,8%,x,x
Cc1cc(C)c(S(=O)(=O)N2CCC(n3c(C(F)(F)F)nc4cccnc43)CC2)c(C)c1,x,11%,2,7%,1%,11%
Cc1ccc(NC2=C(N3CCCCC3)C(=O)c3ccccc3C2=O)cc1,-5%,x,-103*,13µM*,i,-14%
COc1ccc(C2/C=C\CNCC(=O)N2Cc2ccc(F)cc2)cc1 (configuration not stated),5%,0%,28,40µM*,-10%,-6%
O=C(Cc1ccc([N+](=O)[O-])cc1)N1N=C2CCCCC2C1(O)C(F)(F)F (configuration not stated),15%,-29%,22,5%,-5%,-9%
Cc1onc(-c2ccccc2)c1CNC(=O)Nc1cccc(Cl)c1,u,11%,-40,-7%,-17%,-8%
COc1ccccc1C(CCN(Cc1cccs1)C(C)=O)c1ccco1 (configuration not stated),-14%,-24%,9,13µM*,-8%,6%
Cc1[nH]n(-c2ncc(-c3ccccc3)s2)c(=O)c1C(c1ccc(Cl)cc1)C(C#N)C#N (configuration not stated),0%,20µM*,-2,u,-19%,-13%
CC(=O)OC(C)C1C2=C(C(=O)CC1(C)O)C(=O)c1c(ccc(-c3ccc4c(c3O)C(=O)C3=C(C4=O)C(C(C)OC(C)=O)C(C)(O)CC3=O)c1O)C2=O (configuration not stated),u,18µM*,-68*,x,u,6%
O=C(CSc1nc(-c2ccccc2)[nH]c1-c1ccccc1)Nc1ccc2c(c1)OCO2,x,u,-109*,7%,-25%,-19%
Cc1ccc(-c2csc(NC(=O)c3cccc([N+](=O)[O-])c3)n2)cc1,-7%,u,-26,10%,-19%,-9%

# Assay outcomes: PubChem BioAssay, National Center for Advancing Translational Sciences (NCATS)
